Only some compounds are listed: those with a hit (about 12% of all), similar ones and a draw of the others.
Sm TGR block – blocks Schistosoma mansoni thioredoxin glutathione reductase. Q962Y6. purified TGR, DTNB reduction, TNB absorbance 405 nm. Potency, µM (doses to about 114 µM), inactives show top-dose activity change, negative = inhibition, actives largely listed as inhibitors. 3% of 360,000 active. AID 485364; further: on the % scale 0 is the no-effect control and ±100 the full control effect; nearly all actives have a fitted effect of over 60% in size
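Kinetic colorimetric format: TGR-catalysed, NADPH-driven DTNB reduction monitored via TNB absorbance. Enzyme dispensed at 20 nM; compound exposure 15 min at room temperature before reaction start.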
Pf growth 48h – inhibits P. falciparum growth in the first generation, 48 h. P. falciparum luciferase growth in erythrocytes, 48 h. 5.9% of 310,000 active. Potency, µM (series often up to 28.7 µM), inactives show at the highest dose activity change, negative = inhibition, actives largely listed as inhibitors; further: on the % scale 0 is the no-effect control and ±100 the full control effect
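In quantitative HTS format, infected erythrocytes bearing luciferase-reporter parasites were treated for a single generation at 37 C. Luminescence after adding detection reagent served as the growth measure.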
Pf growth 96h – inhibits malaria parasite growth, 96 h; P. falciparum luciferase reporter growth, 96 h; Potency, µM (doses to about 28.7 µM), without a hit: at the top dose activity change, negative = inhibition, hits mostly inhibitors; 6.9% of 320,000 active; AID 504834; further: on the % scale 0 is the no-effect control and ±100 the full control effect
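Luminescence readout: decreased luciferase signal marks inhibited growth of reporter-expressing P. falciparum in infected red cells (2% hematocrit, 0.05% parasitemia final), exposed to compound two generations (96 h, 37 C, 5% CO2).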
AmpC no deterg – inhibitors of E. coli AmpC beta-lactamase without detergent | P00811 | AmpC nitrocefin hydrolysis, absorbance 480 nm, 0.0001% Triton | Potency, µM (doses to about 57.1 µM), inactives show at the top dose activity change, negative = inhibition, actives largely listed as inhibitors | 0.52% of 330,000 active;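 further: plate controls were no compound for no effect and no enzyme for full effect; nearly all actives have a fitted effect of over 20% in size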
Target sequence (P00811 whole entry, looked up): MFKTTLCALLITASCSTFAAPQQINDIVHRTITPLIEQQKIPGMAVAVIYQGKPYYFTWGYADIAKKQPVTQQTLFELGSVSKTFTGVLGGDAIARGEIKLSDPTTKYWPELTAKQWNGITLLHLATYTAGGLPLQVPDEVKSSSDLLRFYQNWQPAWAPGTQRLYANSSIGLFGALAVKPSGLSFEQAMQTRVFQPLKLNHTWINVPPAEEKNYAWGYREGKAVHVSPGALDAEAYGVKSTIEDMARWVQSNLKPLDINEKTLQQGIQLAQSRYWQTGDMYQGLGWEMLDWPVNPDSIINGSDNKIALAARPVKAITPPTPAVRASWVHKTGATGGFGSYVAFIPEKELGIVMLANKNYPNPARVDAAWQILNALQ
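AmpC (5.3 nM in the dispensed reagent) in 20 mM phosphate pH 7.0 with 0.01% (detergent screen) or 0.0001% Triton X-100 was preincubated with compounds for 15 min at room temperature. Nitrocefin was then added from an 800 uM solution, and hydrolysis was followed at 480 nm.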
SARS PLpro yeast – inhibitors of SARS-CoV papain-like protease in yeast; AID 485353; S. cerevisiae expressing SARS-CoV PLpro, growth rescue; Potency, µM (top dose mostly 32.9 µM), without a hit: at the top dose activity, positive = growth rescue, hits mostly activators; 0.19% of 330,000 active; calls by dose curve; further: 0% is about no effect; nearly all actives have a fitted effect of over 55% in size
AmpC inh detg – AmpC beta-lactamase inhibition with detergent present | P00811 | AmpC hydrolysis of nitrocefin, absorbance 480 nm, 0.01% Triton | Potency, µM (titrated, usually from 114 µM), for the others: top-dose activity change, negative = inhibition, most hits filed as inhibitors | 0.041% of 370,000 active;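 further: 0% = no-compound wells and -100% = no-enzyme wells; nearly all actives have a fitted effect of over 25% in size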
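20 mM phosphate pH 7.0 + 0.01% (detergent screen) or 0.0001% Triton X-100; 5.3 nM AmpC reagent; cpd preinc 15 min RT; nitrocefin (800 uM stock) to start; A480 q20 s × 4 min; Activity was normalised to no-enzyme and no-compound control wells.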
An asterisk follows results filed as active; ? = inconclusive; / = no result shown; [ ] = another dose, or the depositor's remark. Unless noted, the call rests on the fitted dose curve; in most records, active means well fitted curve in the direction sought with a large enough effect; inconclusive means small, poorly fitted or top-dose-only effect, or another doubt; inactive means no such curve, though single readings can be large; an effect the other way counts as inactive or inconclusive. Potency means the concentration at half of the fitted maximal effect.

SMILES	Sm TGR block	Pf growth 48h	Pf growth 96h	AmpC no deterg	SARS PLpro yeast	AmpC inh detg
COc1ccc(C(=O)NCCc2cnc[nH]2)cc1OC	-8.5%	13.5%	12.9%	-15.2%	1.5%	-5.5%
O=C(c1ccco1)N1CCCN(C(=O)c2ccco2)CC1	-22.1%	11.2%	/	-26.3%	-0.3%	-9.8%
O=C(Cc1ccc(NC(=O)N2CCCCc3ccccc32)cc1)NCc1ccccc1	-3.1%	/	/	/	/	3.2%
CCSc1nnc(-c2cnn(-c3ccccc3)c2-n2cccc2)n1C	-3.6%	10.4µM*	/	39.7%	-2.1%	-6.1%
O=C(c1ccc([N+](=O)[O-])cc1)N1c2ncnn2C2(CCCCC2)[C@@H]2CCCC[C@@H]21	4.6%	/	/	/	/	20.9%
OC(CNCc1ccccc1)c1ccccc1 (stereo not drawn)	1.1%	9.28µM*	?	-10.1%	0.6%	1.9%
CCCS(=O)(=O)c1nc(S(=O)(=O)c2ccc(C)cc2)c(NC(C)c2ccccc2)s1 (stereo not drawn)	5.01µM*	/	/	/	/	-1.2%
COc1ccc(C(NC(=O)CC(C)C)NC(=O)CC(C)C)cc1OC	10.8%	16.0%	10.4µM*	-6.9%	4.2%	-8.8%
O=c1[nH]c(/C(Cl)=C/c2c(F)cccc2Cl)nc2cc(Cl)ccc12	0.3%	-13.7%	48.1%	-15.9%	?	5.3%
O=C(c1ccccc1C(=O)N1CCN(c2ccccc2)CC1)N1CCN(c2ccccc2)CC1	7.8%	?	17.2%	107.2%	-1.0%	0.4%
CCN(CC)CC(=O)Nc1ccc2c(c1)N(C(=O)CN(CC)CC)c1ccccc1CC2	-5.4%	10.4µM*	/	18.9%	0.4%	0.8%
Cc1ccn2cc(C(=O)Nc3nnc(C)s3)nc2c1	0.6%	63.0%	4.15µM*	-20.7%	10.9%	-16.2%
Cc1nc(N2CCCCC2)c2c(C)c(C(=O)Nc3cccc(C(F)(F)F)c3)sc2n1	16.7%	2.62µM*	-29.7%	45.2%	-2.9%	5.8%
COc1ccc(C(=O)Nc2ccc(C(=O)OCc3cc(=O)n4nc(C5CC5)sc4n3)cc2)cc1	0.6%	/	/	/	/	-2.1%
CCC(NC(=O)CCc1ccccc1)c1ccccc1 (stereo not drawn)	2.4%	1.4%	?	-12.6%	2.8%	1.8%
COc1cc(/C=C(\C#N)c2ccccn2)ccc1OCc1ccccc1	-8.5%	9.28µM*	?	0.8%	23.5%	-14.8%
Cc1cc(C)nc(NS(=O)(=O)c2ccc(Br)s2)c1	?	/	?	-10.1%	13.8%	9.5%
CC(=O)c1cccc(S(=O)(=O)N2CCCC(c3nc4c(nnn4Cc4cccc(Cl)c4)c(=O)[nH]3)C2)c1 (stereo not drawn)	1.4%	7.38µM*	8.28µM*	-4.7%	4.7%	1.3%
CC(=O)c1ccc(NS(=O)(=O)c2ccc3[nH]c(=O)[nH]c3c2)cc1	-12.1%	/	/	/	/	-9.7%
COc1ccccc1NC(=O)C(CC(C)C)NC(=O)C1CCCCC1 (stereo not drawn)	2.2%	/	8.28µM*	-0.2%	0.1%	-6.6%
CN(C)S(=O)(=O)c1ccc(N2CCN(S(=O)(=O)c3ccc(F)cc3)CC2)c(Cl)c1	7.7%	7.38µM*	8.28µM*	2.0%	-2.9%	-7.5%
COc1ccc(NC(=O)COC(=O)c2ncc(Cl)c(Cl)c2Cl)c(OC)c1	3.2%	13.0%	2.2%	-2.0%	15.4%	7.0%
Nc1nc(CN2CCN(C(c3ccccc3)c3ccccc3)CC2)nc(Nc2ccccc2)n1	?	8.28µM*	4.65µM*	38.9%	2.1%	3.5%
Cc1ccc(-n2c(=O)[nH]c3cc(C(=O)NCc4ccccc4)ccc3c2=O)cc1	-7.0%	/	/	/	/	?
Cc1ccc(C(=O)CSc2nnc(CNc3nc(-c4ccccc4)cs3)n2C)cc1	-23.0%	?	13.1µM*	-6.4%	-1.9%	-11.8%
SMILES	Sm TGR block	Pf growth 48h	Pf growth 96h	AmpC no deterg	SARS PLpro yeast	AmpC inh detg
CCOC(=O)N1CCc2c(sc3c2c(=O)n(-c2ccc(CC)cc2)c(=O)n3CC(=O)NCC2CCCO2)C1 (stereo not drawn)	3.4%	5.22µM*	?	-0.4%	-0.4%	1.2%
CCN(CC)S(=O)(=O)c1ccc(N2CCOCC2)c(NC(=O)c2ccc3ccccc3c2)c1	-5.9%	?	11.7µM*	50.7%	6.8%	-1.6%
Cc1cc(NCC2CCCCC2)nc2ccccc12	-3.4%	3.29µM*	?	-39.0%	0.9%	-7.3%
CCc1c(C)nc2cc(-c3cc(OC)cc(OC)c3)nn2c1N1CCCC1	1.3%	?	/	90.9%	-27.8%	-3.2%
CCCn1nnc(NC(=O)c2ccc(OCC)c(Cl)c2)n1	0.5%	13.1µM*	19.6%	-12.3%	-2.3%	3.3%
O=S(=O)(c1ccccc1)N1CCN=C1SCc1cccc(Cl)c1	-9.3%	?	11.7µM*	-11.5%	-8.1%	-5.7%
COc1cccc(N2CCN(C(=O)CCc3nnc4ccc(N5CCCC5)nn34)CC2)c1	-32.4%	?	?	115.1%	0.3%	1.6%
Cc1cccc(N2CCN(C(=O)c3cnn(-c4cccc(Cl)c4C)c3C3CCNCC3)CC2)c1C	2.1%	/	/	/	/	1.0%
Cc1cc(Nc2nc3ccccc3nc2Cl)n(-c2ccc([N+](=O)[O-])cc2)n1	1.8%	/	1.04µM*	-11.4%	1.2%	-0.3%
CC(Oc1ccccc1)C(=O)Nc1nnc(S(=O)(=O)Nc2ccccc2)s1 (stereo not drawn)	-5.2%	39.4%	110.9%	-22.1%	2.5%	?
CN(c1nnc(NC(=O)Nc2ccccc2C(F)(F)F)s1)C1CCCCC1	-2.1%	/	/	/	/	1.0%
O=C(NC1CC(=O)N(c2ccc(Cl)cc2)C1)C(=O)c1c[nH]c2ccccc12 (stereo not drawn)	-0.7%	/	/	/	/	-4.9%
COC(=O)c1ccccc1NC(=O)CCCS(=O)(=O)c1nc(-c2ccccc2OC)cc(C(F)(F)F)n1	-17.1%	/	/	/	/	7.3%
CCN1CCN(C(=O)/C(=C/c2ccco2)NC(=O)c2ccccc2)CC1	-0.7%	15.5%	-7.4%	-3.3%	-3.1%	?
Cc1nc(NCC2CCCO2)c2nnn(Cc3ccccc3)c2n1 (stereo not drawn)	2.1%	0.0%	-3.2%	35.1%	4.1%	3.3%
CS(=O)(=O)c1cccc(C(=O)Nc2cccc(-c3nc4ccccc4[nH]3)c2)c1	-27.8%	-15.3%	?	17.8µM*	-9.9%	-8.9%
